Source: PubChem
CCT modulator: cytosolic chaperonin activity modulation; purified chaperonin ATPase assay, HTRF ADP detection, 30 min; AID 651819; activity change, % (test concentration not listed), hits read low; 0.3% of 360,000 active; in the data active = activity change below about -30%
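TRiC (40 or 20 nM final, by batch activity) in 30 mM Tris pH 7.4, 100 mM KCl, 5 mM MgCl2, 1 mM DTT was treated with compound at 76 uM single dose, then 10 uM ATP, 30 min at 37 °C. ADP was read by HTRF Transcreener.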
pAkt inh: inhibitors of Akt phosphorylation; activity change, % for hits at 50 µM; Neuro2A IGF-stimulated pAkt S473 HTRF, 20 min; active compounds read low; 0.32% of 360,000 active; AID 651550; in the data active = activity change below about -80%; inconclusive = mostly about -51% to -80%
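Neuro2A cells (4,500/well, DMEM with 0.5% FBS) were treated with compound at a single 50 µM final concentration, stimulated with 6 nM IGF for 20 min at 37 °C, and lysed. Phospho-Akt Ser473 was read by HTRF as 665/615 ratio ×10^4.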
Six1-Eya2 inh: Six1/Eya2 interaction inhibition; activity change, % (no concentration beside the values); AlphaScreen GST-Six1/His-Eya2 binding, biochemical; active compounds read low; AID 651725; Q15475+O00167; 0.56% of 360,000 active
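Homogeneous AlphaScreen proximity assay pairing GST-Six1 with His-tagged Eya2 (added as 5X mix: 250 nM and 500 nM) in 50 mM Tris pH 8.0, 300 mM NaCl, 1 mM TCEP. Glutathione donor and nickel acceptor beads; 1 h, 37 °C, dark.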
CtBP-E1A inh: inhibitors of CtBP/E1A interaction; activity change, % (no concentration beside the values); 0.49% of 340,000 active; AlphaScreen GST-E1A/His-CtBP binding, 1536-well; active compounds read low; AID 651724
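Protein mix (5X: 125 nM each GST-E1A, His-CtBP) was incubated with pinned compound 2 h at 37 deg C in dark, in 50 mM Tris pH 8.0 buffer with 300 mM NaCl. Glutathione donor and nickel acceptor beads followed; AlphaScreen signal read after 1 h.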
Starred values were filed as active, the others as inactive; i = inactive; ? = inconclusive; · = no result shown. An excerpt weighted towards active compounds, which were near 1.3% of everything screened. Cut-off read from the data, not from the text of the source, unless noted: active = activity change below about -65%; inconclusive = mostly about -30% to -63%; inactive = weaker than that. % is set by controls: 0 for no effect and ±100 for the full control effect.

SMILES	CCT modulator	pAkt inh	Six1-Eya2 inh	CtBP-E1A inh
CCCCCCn1c(C)nc2c(c1=O)c1nc3ccccc3nc1n2/N=C/c1ccco1	0	-108%*	-1	0
O=C(O)COc1ccc(/C=C2\SC(=Nc3ccccc3)N(c3ccccc3)C2=O)cc1	-1	i	1	·
COc1ccccc1CNC(=O)COC(=O)C1CCN(c2ccc(C(F)(F)F)cn2)CC1	-2	i	3	8
COCc1nn2c(N)c(-c3ccccc3)cnc2c1-c1ccccc1	-44*	i	-9	-26
CCc1nc2ccc(C(=O)N3CCCC(C(N)=O)C3)cn2c1N(C)Cc1ccc(OC)cc1 (stereo not given)	2	i	1	1
COCCNC(=O)c1cn(CCOC)c(=O)c2c1c1ccccc1n2C	-3	i	5	0
CCOc1ccc(OCCC(=O)OCC(=O)Nc2ccc(Cl)cn2)cc1	-33*	i	-2	-1
CCN(CC)c1ccc(N=C2C=CC(=O)C=C2NC(C)=O)cc1	2	i	-18	-16
Cc1onc(-c2ccccc2)c1C(=O)N1CCCCCC1	0	i	1	8
N#C/C(=C(/O)COC(=O)CCCNC(=O)c1ccc(Cl)cc1)c1nc2ccccc2[nH]1	-8	-102%*	-3	-14
Nc1ccc(N=Nc2ccccc2)c(N)n1	1	i	-29	?
COC(=O)c1ccc(OC(=O)c2cccs2)cc1	-3	i	-68*	4
NS(=O)(=O)c1ccc(NC(=O)COC(=O)COc2ccc(Br)cc2)cc1	1	i	2	10
COc1ccc(N2CCN(S(=O)(=O)c3cc4c(cc3C)NC(=O)CO4)CC2)cc1	-2	i	-7	-9
Cc1ccc(Cn2ccc(=O)c(OCc3ccccc3)c2C)cc1	-1	i	7	3
Cc1occc1C(=O)N/N=C/c1cccc2ccccc12	0	i	-20	-7
O=C(Nc1ccc(S(=O)(=O)N2CCCC2)cc1)c1cccs1	1	i	25	14
O=C(Nc1ccccc1C(=O)O)c1ccc(NC(=O)C2CCCCC2)cc1	0	i	-83*	-77*
CCOC(=O)c1ccc(-c2csc(NC(=O)CN3CCC(C)CC3)n2)cc1	-1	i	-9	-17
CCC(C)c1c(NS(=O)(=O)c2ccc(C)cc2)o[nH]c1=O (stereo not given)	0	i	1	6
O=C1C(NS(=O)(=O)c2cccs2)=C(N2CCN(Cc3ccccc3)CC2)C(=O)c2ccccc21	1	i	-72*	·
COc1cc(NC(=O)c2cccs2)c(OC)cc1NC(=O)CCC(=O)Nc1cccc2ncccc12	-2	i	-82*	-87*
O=C(NNC(=O)c1c(O)c2ccccc2[nH]c1=O)c1ccccc1Br	3	i	-75*	?
CCn1c(O)c(/C=C2\C=Nc3ccccc32)sc1=Nc1ccccc1	-1	-89%*	-6	-10
Cc1ccc(Cl)c(NC(=O)COC(=O)c2nn(C)c(=O)c3ccccc23)c1Cl	-43*	i	6	·
SMILES	CCT modulator	pAkt inh	Six1-Eya2 inh	CtBP-E1A inh
O=c1c2ccccc2nc(N/N=C/c2c(O)ccc3ccccc23)n1O	0	·	-90*	-94*
C[C@@H](C(=O)OCC(=O)c1ccc(F)c(F)c1)N1C(=O)C2CCCCC2C1=O (stereo not given in full)	1	i	4	-4
CC(C)CCNC(=O)c1cc(-c2cccs2)nc2ccccc12	0	i	4	·
CCOC(=O)c1nnn(-c2nonc2N)c1-c1ccc(OC)cc1	0	-110%*	12	1
CC/C(=N\n1nnnc1Nc1ccccc1)c1ccccc1	-1	-113%*	6	-1
CN(Cc1ccc(F)cc1)C(=O)CNC(=O)c1ccc2c(c1)OCO2	4	i	5	0
CCOC(=O)N1CCN(C(=O)COc2ccc(S(=O)(=O)NC3CCCCC3)cc2C)CC1	0	i	12	1
COc1ccc(N=C2C(=Nc3ccc(OC)cc3)N(c3ccc(OC)cc3)C(=S)N2C)cc1	-2	i	-69*	-80*
COc1cc(/C=N/NC(=O)c2ccncc2)ccc1OC(=O)c1ccc([N+](=O)[O-])cc1	0	-107%*	4	-1
CCOc1cc(NC(=O)c2cccs2)c(OCC)cc1NC(=O)CCC(=O)NCc1ccccn1	0	i	8	3
Cn1cccc1C(=S)N=P(C1CCCCC1)(N1CCOCC1)N1CCOCC1	-52*	i	-4	-10
CCOC(=O)c1cnn(-c2ccc(NS(=O)(=O)c3ccc(Cl)cc3)cc2)c1C(F)(F)F	-98*	i	-2	-1
COc1ccc(NC(=O)CCS(=O)(=O)c2cccc3nonc23)c(OC)c1	-1	-113%*	0	5
Cc1cc(C(=O)N/N=C/c2c(CO)cnc(C)c2O)c2ccccc2n1	1	i	-92*	-99*
O=C(Nc1ccc2c(c1)OCCO2)c1cccc2nc3ccccc3nc12	0	i	?	-68*
Cc1cccc(C(=O)Oc2c(Br)cc(Br)cc2/C=N/NC(=O)c2ccncc2)c1	-1	i	-2	2
COc1ccccc1NS(=O)(=O)c1cc(NC(=O)c2cnccn2)ccc1N1CCOCC1	1	i	?	-73*
COc1cccc(/C=N/NC(=O)N/N=C/c2cccc(OC)c2O)c1O	-1	i	?	?
O=C(Cc1ccc(F)cc1)Oc1ccc(C(=S)N2CCCC2)cc1	-1	i	-71*	-1
Cc1cccnc1NCc1ccc(O)c2ncccc12	-2	i	-90*	-91*
O=C(Cc1cccc(NC(=O)C2CCCN(C(=O)C3CCCC3)C2)c1)Nc1cccc(C(=O)N2CCCCC2)c1 (stereo not given)	2	i	0	7
c1ccc(OCc2nnc3sc(-c4cccs4)nn23)cc1	2	i	0	9
O=C(c1ccccc1)c1nn(-c2ccccc2)c(=O)cc1C(F)(F)F	1	i	?	-75*
Cc1ccc(N(Cc2ccccc2)C(=O)CN2C(=O)NC3(CCCC3)C2=O)cc1	-3	i	-2	-2
Cc1ccc(/C=C/S(=O)(=O)NCC(=O)OCC(=O)Nc2ccc(C(N)=O)cc2)cc1	0	i	-4	-6
SMILES	CCT modulator	pAkt inh	Six1-Eya2 inh	CtBP-E1A inh
CC(CCc1ccccc1)NC(=O)COC(=O)c1ccc(NC(=O)CC#N)cc1 (stereo not given)	0	i	19	·
Cc1ccc(C(=O)N/C(=C\c2ccco2)C(=O)NCCCn2ccnc2)cc1	-5	i	-77*	-18
CCCCCCn1c(SCC(=O)c2c(N)n(C)c(=O)n(C)c2=O)nc2ccccc21	-2	-98%*	0	1
O=c1c2ccccc2nc(/C=C/c2cccnc2)n1CCc1ccccc1	0	i	-14	2
COC(=O)CCCC(=O)N1CCC(CCC(=O)NC2CC2)CC1	-2	i	3	·
O=C(c1ccc2snnc2c1)N1CCSCC1	1	-108%*	-2	8
